Results: the supplement of paper PMC6135742
“And” between values parts separate entries of the source, which are not always exact repeats. Equal entries are not always repeated. Structures can show the parent of a compound that is named as a salt. ± gives the standard deviation of the averaged measurements. Whole data set: some 2,600 compounds, median “total cell number (DAPI+ nuclei) relative to DMSO vehicle control” near -1.4, cut for the lowest 2% near -23. This excerpt belongs to a sample that is enriched for the lowest values.

test system: jimpy (Plp1 jimpy) mouse iPSC-derived oligodendrocyte progenitor cells; experiment: total cell number (DAPI+ nuclei) relative to DMSO vehicle control (SDs above negative control mean); higher = more surviving cells; conditions: 10 µM; 3 days
Protocol: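 Primary phenotypic screen of >3,000 bioactive compounds (Selleck L1700 and Sigma LO1280 libraries) at a single dose of 10 µM. Compounds were added to jimpy (Plp1 mutant) mouse iPSC-derived OPCs at the start of thyroid hormone-induced oligodendrocyte differentiation, one well per compound in 384-well plates. After 3 days cells were stained for MBP, Sox10 and DAPI and imaged with an Operetta system. MBP+ oligodendrocyte number and total cell number were expressed as the number of SDs above the mean of the DMSO negative control on the same plate (n=16 control wells per plate). Hits were defined as >=4 SD for oligodendrocytes and >=2 SD for total cells.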

Structure (SMILES)	total cell number
CN(NC(=O)CC(=O)NN(C)C(=S)c1ccccc1)C(=S)c1ccccc1 [Elesclomol (STA-4783)]	-1.04
CCC(C)(Oc1ccc(C2(c3ccc(OC(C)(CC)C(=O)O)cc3)CCCCC2)cc1)C(=O)O (stereo not given) [Clinofibrate]	1.25
N[C@H]1C[C@@H]1c1ccc(-c2cccc(O)c2)cc1	-3.31
Cc1ccc(C(=O)Cn2c3c(sc2=N)CCCC3)cc1 [Pifithrin-? (PFT?)]	1.69
OC[C@H]1O[C@@H](n2cnc3c(N[C@H]4CCC[C@@H]4O)ncnc32)[C@H](O)[C@@H]1O	0.458
CC(Cc1ccc(O)c(O)c1)(NN)C(=O)O (stereo not drawn) [S-(-)-Carbidopa]	-1.61
Cc1cc(Cn2cnc3c2C[C@@H](C(=O)O)N(C(=O)C(c2ccccc2)c2ccccc2)C3)ccc1N	-6.04
O=C(Nc1ccccc1-c1cn2c(CN3CCNCC3)csc2n1)c1cnc2ccccc2n1	-27.8
C=C1C[C@@]23CC[C@H]4[C@@](C)(CCC[C@@]4(C)C(=O)O)[C@@H]2CC[C@]1(O)C3 [Steviol]	-0.619
CC(C)c1cc(-c2n[nH]c(=O)n2-c2ccc3c(ccn3C)c2)c(O)cc1O [Ganetespib (STA-9090)]	-25.4
Cc1cc(NC(=O)Nc2ccc3c(ccn3C)c2)sn1	-1.4
CN(C[C@@H]1COCCO1)S(=O)(=O)Nc1ccc2ccc3ncc(-c4cnn(C)c4)cc3c(=O)c2c1	-9.05
Cc1ccc(C(=O)N(CCCN)[C@@H](c2nc3cc(Cl)ccc3c(=O)n2Cc2ccccc2)C(C)C)cc1	-27.5
Cc1ccc(C(=O)N(CCCN)[C@@H](c2oc3cc(Cl)ccc3c(=O)c2Cc2ccccc2)C(C)C)cc1	-15.1
CNC(=O)CN(CCN(CCN(CC(=O)[O-])CC(=O)NC)CC(=O)[O-])CC(=O)[O-].[Gd+3] [Gadodiamide]	-14.9
C=CCNC(N)=S [Allylthiourea]	6.27
CCc1ccc(OCc2ccccc2C(=O)Nc2ccc3nc(C)cc(N)c3c2)cc1	-12.5
COc1cc2nccc(Oc3ccc(NC(=O)Nc4cc(C)on4)c(Cl)c3)c2cc1OC [Tivozanib (AV-951)]	-23.5
COc1cc(OC)c(NC(=O)Nc2cc(C)on2)cc1Cl	-0.876
COc1cc2nccc(Oc3ccc(NC(=O)NC4CC4)c(Cl)c3)c2cc1C(N)=O [Lenvatinib (E7080)]	-9.34
Nc1nccc2c1ncn2C1C=C(CO)C(O)C1O (stereo not given) [3-Deazaneplanocin A (DZNeP)]	-9.16
CN(C)C[C@H](O)Cn1c2ccc(Br)cc2c2cc(Br)ccc21 (racemic) [Wiskostatin]	-4.17
Nc1n[n+]([O-])c2ccccc2[n+]1[O-] [Tirapazamine]	-6.5
COc1c(C)cnc(Cn2cnc3c(Cl)nc(N)nc32)c1C	-26.3
COc1ccc2[nH]c([S@@+]([O-])Cc3ncc(C)c(OC)c3C)nc2c1 [Esomeprazole Sodium]	1.8

Structure (SMILES)	total cell number
COc1ccc2[nH]c([S+]([O-])Cc3ncc(C)c(OC)c3C)nc2c1 (stereo not given) [Omeprazole]	5.38
COc1ccc2[nH]c([S@@+]([O-])Cc3ncc(C)c(OC)c3C)nc2c1 [Esomeprazole magnesium dihydrate]	-0.604
CC(C)(C)C(=O)Oc1ccc(S(=O)(=O)Nc2ccccc2C(=O)NCC(=O)O)cc1 [Sivelestat sodium salt hydrate]	0.0346
OCCN1CCN(CC/C=C2/c3ccccc3Sc3ccc(C(F)(F)F)cc32)CC1 [cis-(Z)-Flupenthixol dihydrochloride]	-7.96
CN(C)CCN1C(=O)c2cccc3cc(N)cc(c23)C1=O [Amonafide]	-24
O=C(CCCCCN1C(=O)c2cccc3cccc(c23)C1=O)NO [Scriptaid]	-6.21
CC(NC(=O)c1ccccc1/N=C/c1c(O)ccc2ccccc12)c1ccccc1 (stereo not given) [Sirtinol]	-0.73
CCC(=O)O[C@]1(C(=O)CCl)[C@@H](C)C[C@H]2[C@@H]3C[C@H](F)C4=CC(=O)C=C[C@]4(C)[C@@]3(F)[C@@H](O)C[C@@]21C [Halobetasol Propionate]	10.4
O=C(O)CC[C@H]1CC[C@@](c2cc(F)ccc2F)(S(=O)(=O)c2ccc(Cl)cc2)CC1	0.0291
CC(C)(C)c1cnc(CSc2cnc(NC(=O)C3CCNCC3)s2)o1	-22.9
Nc1ncnc2c1nc(Br)n2C1OC2COP(=O)(O)O[C@@H]2C1O (stereo not given in full) [8-Bromo-cAMP sodium]	-0.722
CC(C)[C@H]1C(=O)N[C@@H](CCCNC(=N)N)C(=O)NCC(=O)N[C@@H](CC(=O)O)C(=O)N[C@H](Cc2ccccc2)C(=O)N1C [Cilengitide]	1.19
COc1cc(Nc2c(C#N)cnc3cc(OCCCN4CCN(C)CC4)c(OC)cc23)c(Cl)cc1Cl [Bosutinib]	-10.5
COc1cc(C(=O)OCCCN2CCCN(CCCOC(=O)c3cc(OC)c(OC)c(OC)c3)CC2)cc(OC)c1OC [Dilazep hydrochloride]	-5.8
COc1cc(Nc2c(C#N)cnc3cc(OCCCN4CCN(C)CC4)c(OC)cc23)c(Cl)cc1Cl [Bosutinib (SKI-606)]	-26.4
COc1cc2nc(N3CCCN(C)CC3)nc(NC3CCN(Cc4ccccc4)CC3)c2cc1OC	-10.1 and -15.2
COc1cc2/c(=N/c3ccc(Br)cc3F)nc[nH]c2cc1OCC1CCN(C)CC1 [Vandetanib (ZD6474)]	-26.7
COc1ccc(C[C@H](NC(=O)[C@H](C)NC(=O)CN2CCOCC2)C(=O)N[C@@H](Cc2ccccc2)C(=O)[C@@]2(C)CO2)cc1	-12.1
CC(C)(N)c1ncc(-c2ccc(OC(F)(F)F)cc2)[nH]1	-3.28
Oc1cccc(-c2nc(N3CCOCC3)c3oc4ncccc4c3n2)c1	-21
N#CC(C#N)=C(N)/C(C#N)=C/c1cc(O)c(O)c(O)c1 [Tyrphostin 51]	-1.44
C[C@H](Oc1cc(-c2cnn(C3CCNCC3)c2)cnc1N)c1c(Cl)ccc(F)c1Cl [(S)-crizotinib]	-15.7
Fc1cc(-c2cccc3ncc(-c4cnn(C5CCNCC5)c4)nc23)cc(F)c1CN1CCOCC1	-12.4
C[C@@H](Oc1cc(-c2cnn(C3CCNCC3)c2)cnc1N)c1c(Cl)ccc(F)c1Cl	-27.1
C=CCc1cccc(/C=N/NC(=O)CN2CCN(Cc3ccccc3)CC2)c1O	-9.01 ± 1.4

Structure (SMILES)	total cell number
O=C(Nc1ccc(S(=O)(=O)Nc2ccccc2Cl)c(Cl)c1)c1ccccn1	0.173
O=c1cc2c(=O)oc3cc(O)c(O)oc3c2c(O)c1O [Galloflavin potassium]	-1.51
CN1CCN(C(=O)c2cc3cc(Cl)ccc3[nH]2)CC1	-2.98
Cc1[nH]c(/C=C2\C(=O)Nc3ccc(S(=O)(=O)N(C)c4cccc(Cl)c4)cc32)c(C)c1C(=O)N1CCN(C)CC1	-26.7
Cc1[nH]c(/C=C2\C(=O)Nc3ccc(S(=O)(=O)Cc4c(Cl)cccc4Cl)cc32)c(C)c1C(=O)N1CCC[C@@H]1CN1CCCC1	-27.2
CC(C)C[C@H](NC(=O)[C@H]1O[C@@H]1C(=O)O)C(=O)NCCCCN=C(N)N	-3.4 ± 0.35
CN1[C@@H]2CC[C@H]1C[C@@H](OC(=O)C(O)c1ccccc1)C2 (mixture of isomers) [DL-Homatropine hydrobromide]	0.0407
Cc1nc(NC(=O)N2CCC[C@H]2C(N)=O)sc1-c1ccnc(C(C)(C)C(F)(F)F)c1	-10.3
COc1cc(C(O)C(=O)O)ccc1O (racemic) [(±)-Vanillylmandelic acid]	-0.443
CC(=O)Nc1nc(C)c(-c2ccc(Cl)c(S(=O)(=O)NCCO)c2)s1	-15.8
C[C@H](c1ccc(F)cc1CCCC(=O)O)N(c1cc(F)ccc1F)S(=O)(=O)c1ccc(Cl)cc1	-4.06
CCN(CC)CCCCCCCCOC(=O)c1cc(OC)c(OC)c(OC)c1 [TMB-8 hydrochloride]	2.1
CCN(CC)CCCCNc1ncc2cc(-c3cc(OC)cc(OC)c3)c(NC(=O)NC(C)(C)C)nc2n1	-24.8
COc1cc(OC)cc(-c2cc3cnc(N)nc3nc2NC(=O)NC(C)(C)C)c1	-5.24
C=C1CC[C@@H]2[C@](C)(CO)[C@H](O)CC[C@@]2(C)[C@@H]1C/C=C1/C(=O)OC[C@H]1O [Andrographolide]	-9.57
C=CC(=O)Nc1ccc2ncnc(Nc3cccc(Br)c3)c2c1	-13.1
N[C@@H](Cc1ccc(F)cc1)C(=O)O [p-Fluoro-L-phenylalanine]	-1.39
Cc1ccc([N+](=O)[O-])cc1S(=O)(=O)N(C)/N=C/c1cnc2ccc(Br)cn12	-25.8
O=C(O)C1=CO[C@@H](O[C@@H]2O[C@H](CO)[C@@H](O)[C@H](O)[C@H]2O)[C@@H]2C(CO)=CC[C@H]12 [Geniposidic acid]	-0.368
COc1ccc(S(=O)(=O)Nc2nc(-c3cccc([N+](=O)[O-])c3)cs2)cc1OC	-0.431
O=C(c1cc(O)c(O)c([N+](=O)[O-])c1)c1ccccc1F	0.768
CC1(C)CCC(c2ccc(Cl)cc2)=C(CN2CCN(c3ccc(C(=O)NS(=O)(=O)c4ccc(N[C@H](CCN5CCOCC5)CSc5ccccc5)c(S(=O)(=O)C(F)(F)F)c4)cc3)CC2)C1 [ABT-263 (Navitoclax)]	-16.7
CC1(C)CCC(CN2CCN(c3ccc(C(=O)NS(=O)(=O)c4ccc(NCC5CCOCC5)c([N+](=O)[O-])c4)c(Oc4cnc5[nH]ccc5c4)c3)CC2)=C(c2ccc(Cl)cc2)C1	-3.38
CN(C)CC[C@H](CSc1ccccc1)Nc1ccc(S(=O)(=O)NC(=O)c2ccc(N3CCN(Cc4ccccc4-c4ccc(Cl)cc4)CC3)cc2)cc1[N+](=O)[O-]	-23.1
CCOC(=O)c1c(CSc2ccccc2)n(C)c2cc(Br)c(O)c(CN(C)C)c12 [Arbidol HCl]	-4.97
